From PubChem BioAssay (EPA / NIEHS)
Values joined by “and” are separate entries in the source; they are usually repeats but may differ in a detail not shown here. Equal entries are not always repeated. Records with an inconclusive call do not appear. Active and inactive are the calls of the source. Rule for the calls, unless noted: active = hit-call score of the fitted dose curve at least 0.9, where 1 is the maximum; inactive = score below 0.9.

How the values were obtained:
[1] = read-out: E-selectin (Homo sapiens) (UniProt P16581); assay: BSK_SAg_Eselectin: BioMAP Diversity Plus: SAg Assay for Eselectin Biomarker Activity (AID 2283091); conditions: primary human HUVEC with PBMC; actives raise or lower the signal
Method in brief: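 E-selectin ELISA readout at 24 h post-dosing in human umbilical vein endothelial cell/PBMC co-culture; gain or loss of signal fitted relative to DMSO baseline.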

[2] = read-out: Monokine induced gamma interferon (MIG), CXCL9 (gene 4283); assay: BSK_SAg_MIG: BioMAP Diversity Plus: SAg Assay for Monokine induced gamma interferon (MIG) Biomarker Activity (AID 2283092); conditions: primary human HUVEC with PBMC; actives raise or lower the signal
Method in brief: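 Values reflect bidirectional fitting of ELISA-measured MIG against DMSO vehicle, taken 24 h after dosing of a co-culture of human umbilical vein endothelial cells and peripheral blood mononuclear cells.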

[3] = BSK_SAg_PBMCCytotoxicity: PBMC Cytotoxicity Assessment in the BioMAP Diversity Plus: SAg Assay (AID 2283093); conditions: primary human HUVEC with PBMC;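 note: PBMC viability measured as Alamar Blue reduction fluorescence at 546/580 nm; fitted both ways against DMSO so a hit may be loss or gain of signal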;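 for AC50: PBMC superantigen activated with SEB plus TSST-1 one hour after compound addition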
Method in brief: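 Alamar Blue reduction (6 h, 546/580 nm) reports PBMC cytotoxicity after 90 h superantigen activation (SEB, TSST-1; 20 ng/mL final each) with 1 h compound pre-treatment. Gain or loss of signal fitted versus DMSO.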

[4] = read-out: Interleukin-8 (IL8), CXCL8 (gene 3576); assay: BSK_SAg_IL8: BioMAP Diversity Plus: SAg Assay for Interleukin-8 (IL8) Biomarker Activity (AID 2283094); conditions: primary human HUVEC with PBMC; actives raise or lower the signal
Method in brief: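 Chemicals were dosed onto a human endothelial–PBMC co-culture, and IL-8 was quantified by ELISA after 24 h. Both increases and decreases were fitted relative to DMSO.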

[5] = BSK_SAg_Proliferation: Cell Proliferation Assessment in the BioMAP Diversity Plus: SAg Assay (AID 2283095); conditions: primary human HUVEC with PBMC;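 note: relative cell number as total protein by SRB absorbance in sub-confluent culture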
Method in brief: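 Absorbance of sulforhodamine B at 560 nm reports total protein in a human vascular endothelial/PBMC co-culture after 96 h chemical exposure. Gain or loss of signal is fitted in both directions against DMSO.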

[6] = BSK_SAg_SRB: Viability Assessment in the BioMAP Diversity Plus: SAg Assay (AID 2283096); conditions: primary human HUVEC with PBMC;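 note: cells read one day after compound addition; hits may be either gain or loss of signal compared with DMSO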
Method in brief: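 This overt-cytotoxicity endpoint quantifies protein in human endothelial/PBMC co-cultures at 24 h using SRB absorbance (560 nm) after trichloroacetic acid fixation. Values reflect signal change from the DMSO negative control, fitted bidirectionally.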

[7] = molecular target: human CYP19A1, CYP19A1 (gene 1588) (UniProt P11511); assay: NVS_ADME_hCYP19A1: NovaScreen (NVS) CYP450-related Enzyme Activity (ADME) Assay for human CYP19A1 (AID 2283098; active = hit-call score of the fitted dose curve at least 0.9, where 1 is the maximum)
Sequence of human CYP19A1, CYP19A1 (gene 1588) (P11511 whole entry, looked up): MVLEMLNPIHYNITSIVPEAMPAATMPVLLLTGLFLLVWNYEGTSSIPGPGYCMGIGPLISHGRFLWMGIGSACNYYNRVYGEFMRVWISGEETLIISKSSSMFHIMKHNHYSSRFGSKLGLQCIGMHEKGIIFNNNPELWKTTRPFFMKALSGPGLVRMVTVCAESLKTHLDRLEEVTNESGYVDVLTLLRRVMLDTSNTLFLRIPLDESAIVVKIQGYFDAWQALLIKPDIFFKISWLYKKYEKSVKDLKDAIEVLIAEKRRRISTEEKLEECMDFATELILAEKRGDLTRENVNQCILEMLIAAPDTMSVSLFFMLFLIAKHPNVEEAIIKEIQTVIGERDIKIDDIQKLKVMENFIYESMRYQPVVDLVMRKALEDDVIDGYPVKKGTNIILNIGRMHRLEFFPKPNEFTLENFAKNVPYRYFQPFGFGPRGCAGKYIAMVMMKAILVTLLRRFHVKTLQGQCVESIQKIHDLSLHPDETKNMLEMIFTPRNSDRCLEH
Method in brief: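 Compounds were first screened at 10 uM in duplicate against purified enzyme, with a fluorogenic substrate and fluorescence intensity detection after 0.5 h. Inhibition appears as reduced signal against acetonitrile control.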

[8] = molecular target: human CYP2B6, CYP2B6 (gene 1555) (UniProt P20813); assay: NVS_ADME_hCYP2B6: NovaScreen (NVS) CYP450-related Enzyme Activity (ADME) Assay for human CYP2B6 (AID 2283101; active = hit-call score of the fitted dose curve at least 0.9, where 1 is the maximum)
Sequence of human CYP2B6, CYP2B6 (gene 1555) (P20813 whole entry, looked up): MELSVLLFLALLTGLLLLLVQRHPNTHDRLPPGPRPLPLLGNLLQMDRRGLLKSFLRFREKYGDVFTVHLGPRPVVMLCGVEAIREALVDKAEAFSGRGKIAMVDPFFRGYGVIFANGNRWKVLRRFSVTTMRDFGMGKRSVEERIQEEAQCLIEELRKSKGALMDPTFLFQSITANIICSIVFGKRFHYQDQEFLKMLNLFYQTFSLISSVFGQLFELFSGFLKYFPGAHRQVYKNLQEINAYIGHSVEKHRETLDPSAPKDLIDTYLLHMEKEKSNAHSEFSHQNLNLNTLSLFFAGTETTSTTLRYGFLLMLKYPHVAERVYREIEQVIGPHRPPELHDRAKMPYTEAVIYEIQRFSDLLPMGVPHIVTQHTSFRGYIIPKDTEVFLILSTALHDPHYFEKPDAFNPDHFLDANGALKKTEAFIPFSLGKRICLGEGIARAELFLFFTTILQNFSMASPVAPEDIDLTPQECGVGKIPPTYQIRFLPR
Method in brief: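 Compounds were first screened in duplicate at 10 uM against recombinant enzyme, with the fluorescent product measured after 1 hour. Active compounds were retested over a concentration series. Loss of fluorescence versus acetonitrile control was scored as reduced enzyme activity.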

[9] = molecular target: human CYP1A1, CYP1A1 (gene 1543) (UniProt P04798); assay: NVS_ADME_hCYP1A1: NovaScreen (NVS) CYP450-related Enzyme Activity (ADME) Assay for human CYP1A1 (AID 2283100; active = hit-call score of the fitted dose curve at least 0.9, where 1 is the maximum)
Sequence of human CYP1A1, CYP1A1 (gene 1543) (P04798 whole entry, looked up): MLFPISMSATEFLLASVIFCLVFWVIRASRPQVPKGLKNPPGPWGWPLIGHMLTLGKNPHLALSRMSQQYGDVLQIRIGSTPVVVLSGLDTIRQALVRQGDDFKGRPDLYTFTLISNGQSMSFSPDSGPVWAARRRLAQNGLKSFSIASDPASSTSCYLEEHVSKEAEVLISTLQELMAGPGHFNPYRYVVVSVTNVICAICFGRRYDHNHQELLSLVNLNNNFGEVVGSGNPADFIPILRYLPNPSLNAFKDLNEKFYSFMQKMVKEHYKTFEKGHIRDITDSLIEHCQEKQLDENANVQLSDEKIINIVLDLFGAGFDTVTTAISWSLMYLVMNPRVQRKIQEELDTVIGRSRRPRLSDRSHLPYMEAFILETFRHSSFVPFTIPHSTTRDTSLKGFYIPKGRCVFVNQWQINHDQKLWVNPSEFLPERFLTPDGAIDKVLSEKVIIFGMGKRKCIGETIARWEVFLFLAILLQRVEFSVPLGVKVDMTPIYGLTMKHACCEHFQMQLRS
Method in brief: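 Read-out: fluorescence intensity from enzymatic turnover of substrate by recombinant CYP1A1, loss of signal indicating inhibition. Incubation 1 h post-dose. Primary single-point 10 uM in duplicate; actives rerun singly with top concentration 20 uM.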

[10] = molecular target: human CYP1A2, CYP1A2 (gene 1544) (UniProt P05177); assay: NVS_ADME_hCYP1A2: NovaScreen (NVS) CYP450-related Enzyme Activity (ADME) Assay for human CYP1A2 (AID 2283102; active = hit-call score of the fitted dose curve at least 0.9, where 1 is the maximum;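 note: potency for inhibition since loss of fluorescence marks reduced CYP1A2 activity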)
Sequence of human CYP1A2, CYP1A2 (gene 1544) (P05177 whole entry, looked up): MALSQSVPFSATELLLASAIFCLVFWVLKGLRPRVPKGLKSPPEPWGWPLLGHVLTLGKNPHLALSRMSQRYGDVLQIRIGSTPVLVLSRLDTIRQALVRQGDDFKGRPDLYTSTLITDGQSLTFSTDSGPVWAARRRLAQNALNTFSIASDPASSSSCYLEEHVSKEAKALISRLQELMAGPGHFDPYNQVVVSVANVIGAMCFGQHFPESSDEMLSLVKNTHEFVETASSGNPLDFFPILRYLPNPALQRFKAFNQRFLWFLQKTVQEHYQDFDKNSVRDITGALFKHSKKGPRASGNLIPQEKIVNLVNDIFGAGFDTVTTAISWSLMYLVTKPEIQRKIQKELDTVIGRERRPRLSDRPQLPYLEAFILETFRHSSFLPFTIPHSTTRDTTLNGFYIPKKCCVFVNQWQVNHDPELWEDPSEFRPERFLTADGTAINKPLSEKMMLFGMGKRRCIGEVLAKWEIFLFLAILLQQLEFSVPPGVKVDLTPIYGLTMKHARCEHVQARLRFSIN
Method in brief: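 Fluorescence-intensity enzyme activity read-out, taken 0.5 h post-dosing, using insect-cell-derived recombinant CYP1A2 and specific fluorescent substrate. Acetonitrile served as negative control/baseline. Single-concentration duplicate screen at 10 uM, then concentration-response follow-up.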

Measured: AC50

Sequence of E-selectin (Homo sapiens) (P16581 whole entry, looked up): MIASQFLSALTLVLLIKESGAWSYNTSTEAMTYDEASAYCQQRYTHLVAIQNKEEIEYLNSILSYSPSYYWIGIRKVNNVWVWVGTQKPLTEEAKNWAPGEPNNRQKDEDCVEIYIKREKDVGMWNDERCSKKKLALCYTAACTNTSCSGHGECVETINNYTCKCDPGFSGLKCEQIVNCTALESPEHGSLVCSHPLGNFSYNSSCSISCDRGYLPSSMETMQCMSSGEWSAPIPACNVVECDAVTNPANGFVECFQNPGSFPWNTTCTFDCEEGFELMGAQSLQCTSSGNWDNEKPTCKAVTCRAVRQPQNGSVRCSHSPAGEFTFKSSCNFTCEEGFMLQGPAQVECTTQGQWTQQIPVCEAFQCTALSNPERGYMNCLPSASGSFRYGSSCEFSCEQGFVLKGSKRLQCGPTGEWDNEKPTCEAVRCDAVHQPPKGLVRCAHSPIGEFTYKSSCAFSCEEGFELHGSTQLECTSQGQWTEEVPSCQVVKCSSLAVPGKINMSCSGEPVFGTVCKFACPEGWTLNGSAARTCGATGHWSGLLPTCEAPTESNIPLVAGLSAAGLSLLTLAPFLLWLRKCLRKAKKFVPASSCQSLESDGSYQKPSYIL

N=C(N)c1ccc(OCCCCCOc2ccc(C(=N)N)cc2)cc1
active: [4] 6.91 µM | [5] 13.6 µM
inactive: [1] | [2] | [3] | [6]

CC(=O)Nc1ccc(O)cc1
inactive: [2] | [3] | [4] | [5] | [6]

O=C(CCCN1CCC(O)(c2ccc(Cl)cc2)CC1)c1ccc(F)cc1
active: [5] 27 µM | [6] 19 µM
inactive: [1] | [2] | [3] | [4]

O=C(O)CCC(F)(F)C(F)(F)C(F)(F)C(F)(F)C(F)(F)F
inactive: [1] | [2] | [3] | [4] | [5] | [6]

COCN(COC)c1nc(N(COC)COC)nc(N(COC)COC)n1
inactive: [1] | [2] | [3] | [4] | [5] | [6]

CS(=O)(=O)c1ccc([C@@H](CC2CCCC2)C(=O)Nc2cnccn2)cc1Cl
active: [5] 15.2 µM
inactive: [1] | [2] | [4] | [6]

CCOC(=O)CN[C@@H](C(=O)N1CC[C@H]1C(=O)NCc1ccc(/C(N)=N/O)cc1)C1CCCCC1
inactive: [1] | [2] | [3] | [4] | [5] | [6]

Clc1ccc(Nc2nnc(Cc3ccncc3)c3ccccc23)cc1
inactive: [1] | [2] | [3] | [4] | [5] | [6]

Oc1cc2ccccc2cc1O
inactive: [1] | [2] | [3] | [4] | [5] | [6]

O=C(NO)c1ccccc1
inactive: [1] | [2] | [3] | [4] | [5] | [6]

CCCCCCc1ccc(N)cc1
inactive: [7]

COC1=CC(=O)C[C@@H](C)[C@]12Oc1c(Cl)c(OC)cc(OC)c1C2=O
inactive: [1] | [2] | [3] | [4] | [5] | [6]

O=C(NCc1ncc(C(F)(F)F)cc1Cl)c1c(Cl)cccc1Cl
inactive: [1] | [2] | [3] | [4] | [5] | [6]

O=P(O)(O)CCC(F)(F)C(F)(F)C(F)(F)C(F)(F)C(F)(F)C(F)(F)C(F)(F)C(F)(F)F
inactive: [1] | [2] | [3] | [4] | [5]
active: [6] 25.1 µM and 38.3 µM

OCC(CO)(CBr)CBr
inactive: [1] | [2] | [3] | [4] | [5] | [6]

CCCCCCCCCCCCCCCCCC[N+](C)(C)Cc1ccccc1
active: [1] 4.86 µM | [2] 3.19 µM | [3] 0.919 µM | [4] 10 µM | [5] 0.312 µM | [6] 2.67 µM

CCCCCCCCCCCCCCC
inactive: [1] | [2] | [3] | [4] | [5] | [6]

O=C(O)C(F)(F)OC(F)(F)C(F)(F)OC(F)(F)C(F)(F)OC(F)(F)C(F)(F)C(F)(F)C(F)(F)F
active: [1] 45.4 µM and 49.9 µM | [2] 49.2 µM and 53.4 µM | [3] 44.5 µM and 45.8 µM | [4] 30 µM and 24.7 µM | [5] 49.6 µM and 47.7 µM | [6] 51.5 µM and 53.1 µM

CCCCC(CC)C(=O)O (centres undefined)
inactive: [1] | [2] | [3] | [4] | [5] | [6]

CN(Cc1cnc2nc(N)nc(N)c2n1)c1ccc(C(=O)N[C@@H](CCC(=O)O)C(=O)O)cc1
active: [5] 3.39 µM and 2.18 µM and 1.17 µM
not listed: [7] | [9] | [10]
inactive: all other assays above

CCCCc1oc2ccccc2c1C(=O)c1cc(I)c(OCCN(CC)CC)c(I)c1
active: [1] 22.7 µM | [2] 22.9 µM | [3] 8.86 µM | [4] 15.1 µM | [5] 4.1 µM | [6] 13.4 µM

Cc1[nH]nc2c1N=C(c1ccccc1Cl)c1cc([N+](=O)[O-])ccc1N2
inactive: [3]
active: [1] 4.48 µM | [2] 8.28 µM | [4] 0.893 µM | [5] 1.94 µM | [6] 2.15 µM

CCCCC(CC)C(=O)OCCOCCOCCOCCOC(=O)C(CC)CCCC (centres undefined)
inactive: [1] | [2] | [3] | [4] | [5] | [6]

O=C1OC2(c3ccccc31)c1cc(I)c(O)c(I)c1Oc1c2cc(I)c(O)c1I
inactive: [2] | [3] | [4] | [5] | [6]

CCC(C)c1ccccc1O (centres undefined)
inactive: [1] | [2] | [3] | [4] | [5] | [6]

CCCCCC(C)OC(=O)COc1ccc(Cl)c2cccnc12 (centres undefined)
inactive: [9]
active: [10] 0.751 µM

COc1cc(OC)nc(NC(=O)NS(=O)(=O)Nc2ccccc2C(=O)N(C)C)n1
inactive: [1] | [2] | [3] | [4] | [5] | [6]

CCCCCc1ccc(O)cc1
active: [1] 26.8 µM | [2] 36.7 µM | [3] 13.5 µM | [4] 30.6 µM | [5] 15.3 µM | [6] 25.9 µM

O=C1NS(=O)(=O)c2ccccc21
inactive: [1] | [2] | [3] | [4] | [5] | [6]

Oc1ccc(Cc2ccccc2O)cc1
inactive: [1] | [2] | [3] | [4] | [5] | [6]
